ChEMBL document CHEMBL3988442, “University of Dundee, Small-Polar-MMV Screening Library” (2021)
About 1,200 (3.2%) of roughly 38,000 compounds showed an effect of 50% or more. The median lay at about -58%. The list comes from a sample in which strong results are over-represented; it also holds similar structures and randomly drawn compounds.

What follows are molecules tested on Plasmodium falciparum (assay: Calibr Malaria Delayed Death Assay SOP). Conditions: concentration 4.99e-06 (unit not given; other assays of the set use mol/L).
Assay type: functional, organism-based
Set-up: scale not given: in the data most compounds retested in dose-response had high values

Compound | Percent Effect [%]
O=C(O)C(F)(F)F.O=c1cccnn1CC1CN(CC2CCCC2)Cc2nccn2C1 (stereo not drawn) | -25.12
Cc1n[nH]cc1CNCC(O)c1ccc(F)c(F)c1.Cl (stereo not drawn) | -33.27
OC1COCCN(Cc2cc(-c3ccccc3OC(F)(F)F)no2)C1 (stereo not drawn) | -13.03
COc1cc(CNc2ccc(C)c(Cl)c2)ccc1OCC(N)=O | -61.06
Cn1c(-c2cc3n(n2)CCCN(CC(=O)O)C3)nc2ccccc21 | -285
O=C(C(CNCc1ccco1)c1ccccc1)N1CCOCC1 (stereo not drawn) | -74.95
CN1CCC2(C=C(C(=O)N(C)C)c3ccccc32)CC1 | 59.58
CC(CN1CCOC1=O)NC(=O)c1cccc2cc[nH]c12 (stereo not drawn) | -144.8
CC(C)(C(=O)NCC(=O)N1CCCC1)c1ccccc1F | -11.95
CO[C@H]1CCN(Cc2ccoc2)C[C@@H]1Cc1ccccc1.O=C(O)C(F)(F)F | 66.03
CN(Cc1ncc(-c2ccccc2)o1)CC1CCCN1c1cccnn1 (stereo not drawn) | -41.68
O=C1CCC2(CCN(CC[C@H](O)c3ccccc3)CC2)CN1CCO | -15.36
COc1ccnc(NC(Cc2ccccc2)C(N)=O)n1 (stereo not drawn) | -102.6
Cc1cc(NC(=O)C(C#N)Cc2cnn(C)c2C)no1 (stereo not drawn) | -0.6706
CNC(=O)CCN(C)CC1(c2ccc(Br)cc2)CC1 | 86.7
COc1ccccc1OC1CCN(Cc2ccc(N(C)C)nc2)CC1 | -79.91
CN(C)S(=O)(=O)N1CC[C@]2(O)CCN(CCCc3cccnc3)C[C@@H]2C1 | -68.67
CCS(=O)(=O)N1CCN(Cc2cccnc2)c2nc(C)ccc2C1.O=C(O)C(F)(F)F.O=C(O)C(F)(F)F | 2.753
Cn1cc(C2=CCN(CCCC(=O)Nc3ccc(C#N)cc3)CC2)cn1 | -71.5
CCN(CC1CCCN(CCc2cccc(OC)c2)C1)C(=O)CSC (stereo not drawn) | 19.02

Compound | Percent Effect [%]
Cn1ccnc1CN(Cc1cccnc1)CC1CCCO1 (stereo not drawn) | -29.26
Cn1ccnc1CN1CCC2(CC1)CN(Cc1cccnc1)C(=O)CO2.O=C(O)C(F)(F)F.O=C(O)C(F)(F)F | -38.55
Cn1ccnc1CN1CCN(CC(O)c2ccc(F)c(F)c2)CC1 (stereo not drawn) | -68.2
O=C(NCC(O)c1ccsc1)Nc1cccs1 (stereo not drawn) | -26.53
CCc1ccc(C(C)NCc2nccn2Cc2ccccc2)o1 (stereo not drawn) | -17.05
Cc1ccc(OCC(=O)NC2CCN(S(C)(=O)=O)CC2)cc1 | -121.3
Cc1csc(CN(C)C(C)C(=O)N2CCc3ccccc3C2)n1 (stereo not drawn) | -122.6
CCCN(C(=O)c1cccnc1)c1nc2c(s1)CCc1c-2cnn1C | 81.54
c1csc(C(CNCc2cccc3c2OCO3)N2CCOCC2)c1 (stereo not drawn) | 39.98
O=S(=O)(NCCCn1cccn1)c1ccc2c(c1)CCC2 | -131.9
CCN(CC)S(=O)(=O)NC1CCCc2nc(-c3ccccc3)ncc21 (stereo not drawn) | -18.05
CC(C)C(=O)N1CCCC2(CCCN2Cc2cccnc2)C1 (stereo not drawn) | -19.91
COc1ccc(C(C)NCc2cccs2)cc1Cn1cccn1 (stereo not drawn) | 28.81
O=C1CN(S(=O)(=O)CC(F)(F)F)CC(O)CN1CCCc1ccccc1 (stereo not drawn) | -64.11
Cn1ccnc1CN1CCCC2(CCN(CC3CCCO3)CC2)C1.O=C(O)C(F)(F)F.O=C(O)C(F)(F)F (stereo not drawn) | 15.47
CCN(Cc1nc(COC)no1)C(=O)CCn1c(C)cc2ccccc21 | 5.524
CCOc1ccc(Br)cc1-c1cc(N)[nH]n1.Cl | -27.86
CN(C)CC1(O)CCN(S(=O)(=O)c2ccc(Cl)cc2)C1 (stereo not drawn) | 40.17
CCc1nccn1-c1cccc(C2CCCN(C3CCCCC3)C2)n1 (stereo not drawn) | 50.94
CC(c1cccnc1)N1CCN(CCO)CC1 (stereo not drawn) | -98.51

Compound | Percent Effect [%]
Cc1noc(C)c1CN1CCO[C@H]2CN(Cc3cnn(C)c3)C[C@H]21.O=C(O)C(F)(F)F.O=C(O)C(F)(F)F | 11.54
Cc1ccc(C(=O)N2CCC3(CCCC3)CC2)c(=O)[nH]1 | -40.97
CC(C)NC(=O)CSc1nc2c(cnn2CCO)c(=O)[nH]1 | -19.17
Cc1noc2nc(C3CC3)c(Cl)c(C(=O)O)c12 | -135.9
CC(C)CC(NC(=O)c1ccco1)c1nnc2ccccn12 (stereo not drawn) | -178.4
COc1ccc(C)cc1CC(=O)NC1(C#N)CCOCC1 | -117.4
COc1ccc(NC(=O)c2cc3c([nH]c2=O)CCCC3=O)c(OC)c1 | -49.85
Cc1n[nH]cc1C(=O)NCc1cccnc1N1CCc2ccccc2C1 | 75.05
CN1CCCC1CCn1ccnc1-c1ccc2ccccc2n1 (stereo not drawn) | 54.89
COc1ccc(CN2CCCC2)cc1Oc1ccc2c(c1)CC(CN)O2 (stereo not drawn) | 87.78
Cc1nc(O)cc(CN2CC=C(c3cnn(C(C)(C)C)c3)CC2)n1 | -65.29
Cc1nn(C2CCS(=O)(=O)C2)c(O)c1Cc1ccccc1Cl (stereo not drawn) | -17.18
CCN1CCN(CCNC(=O)c2sc(C(C)C)nc2C)CC1 | -17.43
C[C@]1(O)CN(Cc2cscn2)CC[C@@H]1Oc1cccc(F)c1 | -10.93
CC(C)C1Nc2ccccc2C(=O)N1CC(=O)Nc1nc2c(s1)CCC2 (stereo not drawn) | 15.72
COc1ccc(C2OC(COc3ccc(C)cc3)=NN2C(C)=O)cc1 (stereo not drawn) | -155.6
O=S(=O)(C1CC1)N1CCC2(CCCN(Cc3ccccn3)C2)CC1 | -27.08
CCn1cc(CN2CCC(c3[nH]ncc3S(C)(=O)=O)C2)cn1 (stereo not drawn) | -50.8
